Drawing on PubChem BioAssay (NCI), this text covers growth for 15 compounds.

The panel holds about 83,000 compounds, 20% with a hit somewhere; the sample as a whole holds those more often.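 In brief: 96-well plates, 48 h treatment, single concentration, percent growth endpoint.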 Unmarked numbers belong to inactive results. Activity calls are given as the source filed them. How the source made its calls: active means growth percent below 10; inactive means the rest.

Test systems include T-47D breast; BT-549 breast; MDA-MB-435 melanoma; SW-620 colon; MCF7 breast; HCT-116 colon; HCC-2998 colon; KM12 colon.
What all share (test): NCI-60 one-dose screen, 48 h (100 = growth as untreated, 0 = no growth, -100 = all killed)
Holding throughout (details): 10 µM unless noted

With `CCCCCCCCn1ccc2cc(NC(=O)CN3CCN(c4nc(C)cc(N5CCCCC5)n4)CC3)ccc21`, the growth in the assay on T-47D breast is 79.6%; in the assay on BT-549 breast, 83.4%; in the assay with MDA-MB-435 melanoma, 92.4%; with SW-620 colon it was 87.6%; with MCF7 breast it was 70.8%; with HCT-116 colon, 76%. For the same compound, the growth with HCC-2998 colon is 117%; in the assay on KM12 colon, 86.4%.
Regarding `Cc1nn(-c2nc(-c3cc4ccccc4oc3=O)cs2)c(C)c1N=Nc1ccccc1`, the growth in the assay on T-47D breast was 95.3%; in the assay with BT-549 breast, 99.7%; in the assay with MDA-MB-435 melanoma, 101%; in the assay on SW-620 colon, 103%; in the assay with MCF7 breast it was 89.3%; in the assay on HCT-116 colon, 105%. In addition, the growth is 111% with HCC-2998 colon and 100% with KM12 colon.
In the case of `CCN(CC)CC#CCOC(=O)[C@]1(C)CCC[C@]2(C)c3ccc(C(C)C)cc3CC[C@@H]12`, the growth with T-47D breast was 78.6%; in the assay on BT-549 breast, 92.7%; in the assay on MDA-MB-435 melanoma, 91.6%; in the assay with SW-620 colon, 87.7%; in the assay with MCF7 breast it was 82.6%; in the assay on HCT-116 colon it was 58.3%. Moreover, the growth in the assay on HCC-2998 colon was 91.5%; with KM12 colon, 85.3%.
Turning to `COc1ccc2c(c1)CCNC21C(=O)Nc2c(Br)cc(Br)cc21` (stereo not given), the growth in the assay on T-47D breast is 90.3%; with BT-549 breast, 103%; in the assay with MDA-MB-435 melanoma, 101%; in the assay with SW-620 colon it was 97.4%; in the assay on MCF7 breast it was 101%; in the assay on HCT-116 colon, 103%. For the same compound, the growth in the assay with HCC-2998 colon was 105%; in the assay on KM12 colon, 104%.
As for `O=C1OCC2=C1C(c1cccc([N+](=O)[O-])c1)c1cc3c(cc1N2CCO)CCC3` (stereo not given), the growth is 65.9% in the assay with T-47D breast; 31.5% in the assay with BT-549 breast; -34.9% (active) in the assay on MDA-MB-435 melanoma; 22.2% in the assay on SW-620 colon; 20% in the assay with MCF7 breast; 7.18% (active) with HCT-116 colon. Further, the growth in the assay on HCC-2998 colon is 6.84% (active); with KM12 colon, 15.7%.
For the compound `N#Cc1c(-c2cccc(F)c2)cc(-c2cccnc2)[nH]c1=O`, the growth was 93.4% in the assay with T-47D breast; 98.3% with BT-549 breast; 100% with MDA-MB-435 melanoma; 110% in the assay on SW-620 colon; 92.4% with MCF7 breast; 103% in the assay with HCT-116 colon. The growth with HCC-2998 colon was 112%; in the assay on KM12 colon, 103%.
Consider `CCN(c1cc(-c2ccc(CN3CCC(/C=C/S(=O)(=O)c4ccccc4)CC3)cc2)cc(C(=O)NCc2c(C)cc(C)[nH]c2=O)c1C)C1CCOCC1`, for which the growth in the assay on T-47D breast is 71.6%; with BT-549 breast, 51.3%; with MDA-MB-435 melanoma, 76.8%; in the assay with SW-620 colon, 94%; in the assay with MCF7 breast, 44.3%; in the assay on HCT-116 colon, 56.9%. The growth in the assay on HCC-2998 colon was 101%; in the assay on KM12 colon it was 76.1%.
Take `CC/C(=C(/c1ccc(O)cc1)c1ccc(OCCN2CCCCCC2)cc1)c1ccc(Cl)cc1`: the growth is 51.9% with T-47D breast; 69.8% in the assay with BT-549 breast; 81.1% in the assay on MDA-MB-435 melanoma; 62.6% in the assay with SW-620 colon; 13% in the assay with MCF7 breast; -53% (active) with HCT-116 colon. The growth is 28.8% in the assay on HCC-2998 colon and 38.2% with KM12 colon.
As to `COc1ccc(C/C(C)=C(/c2ccc(OCCN3CCCC3)cc2)c2ccc(OC(=O)NCc3ccccc3)cc2)cc1`, the growth with T-47D breast was 51%; in the assay on BT-549 breast it was 82.5%; in the assay with MDA-MB-435 melanoma, 73%; in the assay on SW-620 colon, 95.3%; with MCF7 breast it was 30.7%; in the assay with HCT-116 colon it was 39.6%. The growth with HCC-2998 colon was 87.8%; in the assay on KM12 colon, 90.7%.
Regarding `Cn1cc2c(=O)nc3c(-c4nc5ccccc5[nH]4)n[nH]n3c2n1`, the growth was 67.6% in the assay on T-47D breast; 34.7% in the assay on BT-549 breast; 73.9% in the assay on MDA-MB-435 melanoma; 97.2% with SW-620 colon; 65.7% with MCF7 breast; 80.6% in the assay with HCT-116 colon. Moreover, the growth in the assay with HCC-2998 colon is 84.8%; in the assay with KM12 colon it was 73.9%.
For the compound `N=C(N)c1ccc(-c2ccc(-c3ccc(F)cc3)s2)nc1`, the growth in the assay with T-47D breast was 76.3%; with BT-549 breast, 82.1%; with MDA-MB-435 melanoma, 70.2%; with SW-620 colon, 26%; with MCF7 breast it was 21.9%; in the assay on HCT-116 colon it was 3.54% (active). Also, the results for the growth in the assay on HCC-2998 colon and in the assay with KM12 colon were 16.2% and 18.7%, respectively.
`N=C(N)SCc1c2ccccc2c(CSC(=N)N)c2ccccc12`: the growth with T-47D breast was 71.5%; in the assay with BT-549 breast it was 102%; in the assay with MDA-MB-435 melanoma it was 74%; in the assay with SW-620 colon, 43.1%; in the assay with MCF7 breast it was 38.3%; in the assay on HCT-116 colon, 40.4%. Further, the growth is 79.5% in the assay on HCC-2998 colon and 59.7% in the assay on KM12 colon.
`CCOc1nc(-c2ccccc2)cc2c(O)c(C(=O)N/N=C/c3ccc(N(C)C)cc3)[nH]c(=O)c12`: the growth in the assay on T-47D breast was 218%; in the assay with BT-549 breast it was 125%; with MDA-MB-435 melanoma, 118%; in the assay with SW-620 colon it was 97.8%; in the assay with MCF7 breast it was 92.9%; with HCT-116 colon it was 112%. The figures for the growth in the assay on HCC-2998 colon and in the assay with KM12 colon were -14.8% (active) and 109%, respectively.
Regarding `CCCCCC#CC1OC23CCCCC2C(C#N)(C(=N)O3)C1(C#N)C#N` (stereo not given), the growth is 113% in the assay on T-47D breast; 89.9% with BT-549 breast; 92.6% in the assay on MDA-MB-435 melanoma; 95.5% in the assay on SW-620 colon; 88.4% with MCF7 breast; 89.2% with HCT-116 colon. For the same compound, the growth is 102% in the assay on HCC-2998 colon and 99.3% in the assay with KM12 colon.
`COc1cc(/C=C(/c2ccccc2)[N+](=O)[O-])c(OC)c2c1OCO2`: the growth with T-47D breast was -55.9% (active); in the assay on BT-549 breast, -84.4% (active); with MDA-MB-435 melanoma, -23% (active); in the assay on SW-620 colon it was -40.5% (active); with MCF7 breast, -36.4% (active); with HCT-116 colon, -86.4% (active). Besides, the figures for the growth in the assay with HCC-2998 colon and with KM12 colon were -91% (active) and -50.8% (active), respectively.
